Reference: PubChem BioAssay (Tox21)
Results filed as inconclusive are left out. Active and inactive are the calls of the source. Unless noted, calls come from the whole dose curve; as a rule, active = well fitted curve in the direction sought with a large enough effect in the repeat runs; inconclusive = weak or mixed curves; inactive = no such curve, though single readings can be large; an effect the other way counts as inactive or inconclusive.

Tests used:
[1] = target: Progesterone receptor (Homo sapiens) (UniProt P06401); assay: qHTS assay to identify small molecule agonists of the progesterone receptor (PR) signaling pathway (AID 1346784; calls by dose curve; note: nearly all actives have a fitted effect of over 30% in size)
Method in brief: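 HEK 293T PR-UAS-bla reporter cells, 2% charcoal-stripped FBS; 6 hr settle at 37C/5% CO2, compound (DMSO) 16 hr, LiveBLAzer B/G FRET substrate 2 hr RT, fluorescence intensity read.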

[2] = target: Progesterone receptor (Homo sapiens) (UniProt P06401); assay: qHTS assay to identify small molecule antagonists of the progesterone receptor (PR) signaling pathway (AID 1346795; active = well fitted inhibition curve with a large enough effect in the signal ratio in the repeat runs, not every such curve was filed as active; the % refers to the signal ratio)
Method in brief: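 Beta-lactamase reporter, HEK293T PR-UAS-bla line; 2% charcoal-stripped FBS; 6 hr pre-incubation, 37C/5% CO2. Compound + R5020 1 nM final, 16 hr. LiveBLAzer B/G FRET substrate, 2 hr RT; fluorescence intensity read.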

[3] = qHTS assay to identify small molecule antagonists of the progesterone receptor (PR) signaling pathway - cell viability counter screen (AID 1346798); note: series mostly up to about 92 µM; nearly all actives have a fitted effect of over 50% in size
Method in brief: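 Luminescence readout (CellTiter-Glo, 30 min, RT) of viability in PR-UAS-bla HEK293T cells exposed to compound and R5020 agonist for 16 hr at 37C, 5% CO2; run in the same wells as the beta-lactamase reporter read.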

[4] = qHTS assay to identify small molecule agonists of the progesterone receptor (PR) signaling pathway - cell viability counter screen (AID 1346799; calls by dose curve; note: nearly all actives have a fitted effect of over 45% in size)
Method in brief: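 HEK293T PR-UAS-bla, 3,000 cells/well, 2% charcoal-stripped FBS; 6 h settle, compound 16 h at 37C/5% CO2; LiveBLAzer 2 h RT, then CellTiter-Glo 30 min RT, luminescence read.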

[5] = qHTS assay to identify small molecule antagonists of the TGF-beta/Smad signaling pathway - cell viability counter screen (AID 1346824); note: nearly all actives have a fitted effect of over 50% in size
Method in brief: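 SBE-bla HEK 293T cells were plated overnight at 37 C, then given compounds in DMSO plus TGF-beta1 (added as 0.25 ng/mL solution) for 5 hr. After the bla read, CellTiter-Glo was added to the same wells and luminescence read after 30 min at room temperature.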

[6] = qHTS assay to identify small molecule agonists of the TGF-beta/Smad signaling pathway - cell viability counter screen (AID 1346829); note: top concentration of the series differs between compounds; nearly all actives have a fitted effect of over 45% in size
Method in brief: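 After overnight seating at 37 C and 5% CO2, reporter cells got compounds for 5 hr and FRET substrate for 2 hr; cell viability then came from CellTiter-Glo luminescence.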

[7] = Human pregnane X receptor (PXR) small molecule agonists, qHTS cell viability counter screen (AID 1346977); note: nearly all actives have a fitted effect of over 50% in size; note: potency is the fitted concentration of half-maximal effect
Method in brief: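 Fluorescence read-out (CellTiter-Fluor) of viability in PXR-Luc HepG2 cells, multiplexed with the luciferase agonist read. Compounds in DMSO added after 5hr plating; 24hr total exposure at 37C, 5% CO2.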

[8] = Caspase-3/7 induction in HepG2 cells by small molecules, qHTS assay (AID 1346978); note: nearly all actives have a fitted effect of over 15% in size
Method in brief: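 Wild-type HepG2 cells (2,000/well) were settled 5 h at 37 C, 5% CO2, then exposed to compounds in DMSO for 17 h. Caspase-3/7 activity was read by luminescence 30 min after adding Caspase-Glo 3/7 reagent at room temperature.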

[9] = Caspase-3/7 induction in CHO-K1 cells by small molecules, qHTS cell viability counter screen (AID 1346979); note: nearly all actives have a fitted effect of over 35% in size; note: potency is the fitted concentration of half-maximal effect
Method in brief: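 CHO-K1 wt, 1,500 cells/well; 5hr pre-incubation 37C/5% CO2; compound pin transfer (DMSO); 16hr exposure; CellTiter-Fluor added, 1hr, fluorescence read.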

[10] = Caspase-3/7 induction in CHO-K1 cells by small molecules, qHTS assay (AID 1346980); note: nearly all actives have a fitted effect of over 15% in size
Method in brief: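 Wild-type cells were seeded at 1,500 per well and settled 5 hr at 37 C, 5% CO2, then exposed to DMSO-dissolved compounds for 17 hr. Caspase-Glo 3/7 reagent was added, and luminescence was read after 30min at room temperature.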

[11] = Caspase-3/7 induction in HepG2 cells by small molecules, qHTS cell viability counter screen (AID 1346981); note: series mostly up to about 92 µM; nearly all actives have a fitted effect of over 30% in size
Method in brief: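 After a 5-hr attachment period at 37 C and 5% CO2, wild-type HepG2 cells received compounds in DMSO. Sixteen hours later CellTiter-Fluor was dispensed and the fluorescent signal quantified after a further hour.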

[12] = target: Nuclear receptor subfamily 1 group I member 2 (Homo sapiens) (UniProt O75469); assay: Human pregnane X receptor (PXR) small molecule agonists, qHTS assay (AID 1346982); note: nearly all actives have a fitted effect of over 35% in size
Method in brief: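 Tox21 qHTS; PXR-Luc HepG2; compounds pinned from DMSO; 24 hr, 37 C; ONE-Glo luciferase detection, 30 min room temperature.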

[13] = target: Cytochrome P450 2D6 (Homo sapiens) (UniProt P10635); assay: Cytochrome P450 Family 2 Subfamily D Member 6 (CYP2D6) small molecule antagonists: luciferase reporter qHTS assay (AID 1671196); note: nearly all actives have a fitted effect of over 50% in size; note: potency is the fitted concentration of half-maximal effect; for activity change, negative = inhibition: series mostly up to about 120 µM
Method in brief: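 Room-temperature luminescent CYP2D6 activity assay: compound preincubated 10 min with enzyme–substrate mix, NADPH-initiated reaction 1 h, detection reagent 20 min before reading.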

[14] = target: Cytochrome P450 2C19 (Homo sapiens) (UniProt P33261); assay: Cytochrome P450 Family 2 Subfamily C Member 19 (CYP2C19) small molecule antagonists: luciferase reporter qHTS assay (AID 1671197); note: nearly all actives have a fitted effect of over 65% in size; note: potency is the fitted concentration of half-maximal effect; for activity change, negative = inhibition: series mostly up to about 120 µM
Method in brief: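 Inhibition of CYP2C19 was scored from loss of luminescence in a P450-Glo proluciferin substrate assay, NADPH-started and run 1 h at 37C, with ketoconazole as positive control.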

[15] = qHTS assay to identify small molecule agonists of the TGF-beta/Smad signaling pathway (AID 1346859; active = well fitted activation curve with a large enough effect in the signal ratio in the repeat runs, not every such curve was filed as active; the % refers to the signal ratio; note: series mostly up to about 77 µM)
Method in brief: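 Read-out: fluorescence at 460 and 530 nm (405 nm excitation) after a 2 hr room-temperature incubation with beta-lactamase FRET substrate. SBE-bla HEK 293T cells had been treated with test compounds for 5 hr at 37 C.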

[16] = target: Thyrotropin-releasing hormone receptor (Homo sapiens) (UniProt P34981); assay: qHTS assay to identify small molecule antagonists of the thyrotropin-releasing hormone receptor (TRHR) signaling pathway (AID 1346877; active = well fitted inhibition curve with a large enough effect in the repeat runs, not every such curve was filed as active; note: series mostly up to about 51 µM)
Method in brief: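 Calcium signal in dye-loaded TRHR/HEK293 cells; compounds added 5 min before TRH (1 nM final); fluorescence monitored 3 min at 1 s steps.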

[17] = target: Thyrotropin-releasing hormone receptor (Homo sapiens) (UniProt P34981); assay: qHTS assay to identify small molecule agonists of the thyrotropin-releasing hormone receptor (TRHR) signaling pathway (AID 1346891; calls by dose curve;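 note: HEK293 cells expressing TRHR with calcium dye readout; series mostly up to about 58 µM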)
Method in brief: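 HEK293/TRHR cells, 1500 per well, 18 h 37 °C; Ca dye 2 h 37 °C; pin-tool compound addition (agonist mode); kinetic fluorescence 3 min, 1 s reads; 15 concentrations, triplicate.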

[18] = target: Nuclear receptor subfamily 1 group I member 2 (Rattus norvegicus) (UniProt Q9R1A7); assay: Rat pregnane X receptor (rPXR) activation by small molecules, qHTS assay (AID 1346983); settings: rPXR luciferase reporter cells, One-Glo luminescence, 24 h; stronger effect = higher value; note: nearly all actives have a fitted effect of over 20% in size
Method in brief: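 Cell-based rPXR luciferase reporter assay, 2,000 cells per well, rested 5hr at 37 C before compound addition in DMSO, then 24 hr at 37 C. One-Glo reagent was added and luminescence read after 30 min at room temperature.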

[19] = target: Nuclear receptor subfamily 1 group I member 2 (Homo sapiens) (UniProt O75469); assay: CYP3A4 induction through human pregnane X receptor (PXR) by small molecules, qHTS assay (AID 1346984); note: nearly all actives have a fitted effect of over 40% in size; note: potency is the fitted concentration of half-maximal effect
Method in brief: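 Cells (DPX-2; HepG2 with PXR element plus CYP3A4-promoter luciferase) settled 5hr, then were treated 24hr at 37C. A 3hr, 3uM-final Luciferin-IPA step preceded luminescence measurement with One-Glo.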

[20] = target: Nuclear receptor subfamily 1 group I member 2 (Homo sapiens) (UniProt O75469); assay: Human pregnane X receptor (PXR) activation by small molecules, qHTS assay (AID 1346985); note: nearly all actives have a fitted effect of over 40% in size; note: potency is the fitted concentration of half-maximal effect
Method in brief: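 DPX-2 cells (HepG2 co-transfected with a PXR response element and a CYP3A4-promoter luciferase construct) were seeded at 2,000 per well, rested 5 hr at 37C, then exposed to DMSO-dissolved compounds for 24 hr. Activation was read as luciferase luminescence.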
% is set by controls: 0 for no effect and ±100 for the full control effect.

Sequence of Thyrotropin-releasing hormone receptor (Homo sapiens) (P34981 whole entry, looked up): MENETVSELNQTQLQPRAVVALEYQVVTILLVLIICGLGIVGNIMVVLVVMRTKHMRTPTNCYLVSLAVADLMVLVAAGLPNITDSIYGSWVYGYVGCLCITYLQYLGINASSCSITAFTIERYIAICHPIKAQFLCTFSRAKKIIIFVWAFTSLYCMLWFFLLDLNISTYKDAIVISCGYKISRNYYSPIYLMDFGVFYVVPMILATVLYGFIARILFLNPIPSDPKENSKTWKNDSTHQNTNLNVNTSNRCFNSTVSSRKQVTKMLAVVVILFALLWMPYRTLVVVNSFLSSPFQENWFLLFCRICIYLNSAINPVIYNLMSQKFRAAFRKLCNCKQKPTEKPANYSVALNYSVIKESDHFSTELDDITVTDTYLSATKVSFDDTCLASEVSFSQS
Sequence of Nuclear receptor subfamily 1 group I member 2 (Homo sapiens) (O75469 whole entry, looked up): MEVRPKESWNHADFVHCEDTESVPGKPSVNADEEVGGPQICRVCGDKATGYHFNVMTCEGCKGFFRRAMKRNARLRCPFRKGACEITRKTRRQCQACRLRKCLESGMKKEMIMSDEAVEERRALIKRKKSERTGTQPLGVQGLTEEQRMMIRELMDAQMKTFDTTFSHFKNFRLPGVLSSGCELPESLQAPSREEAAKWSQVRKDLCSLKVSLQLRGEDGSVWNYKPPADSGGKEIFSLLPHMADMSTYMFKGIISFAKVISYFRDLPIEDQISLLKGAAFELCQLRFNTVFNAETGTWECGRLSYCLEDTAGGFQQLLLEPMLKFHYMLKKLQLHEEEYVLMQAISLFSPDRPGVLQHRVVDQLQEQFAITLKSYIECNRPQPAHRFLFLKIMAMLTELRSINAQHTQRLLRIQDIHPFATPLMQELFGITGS
Sequence of Cytochrome P450 2C19 (Homo sapiens) (P33261 whole entry, looked up): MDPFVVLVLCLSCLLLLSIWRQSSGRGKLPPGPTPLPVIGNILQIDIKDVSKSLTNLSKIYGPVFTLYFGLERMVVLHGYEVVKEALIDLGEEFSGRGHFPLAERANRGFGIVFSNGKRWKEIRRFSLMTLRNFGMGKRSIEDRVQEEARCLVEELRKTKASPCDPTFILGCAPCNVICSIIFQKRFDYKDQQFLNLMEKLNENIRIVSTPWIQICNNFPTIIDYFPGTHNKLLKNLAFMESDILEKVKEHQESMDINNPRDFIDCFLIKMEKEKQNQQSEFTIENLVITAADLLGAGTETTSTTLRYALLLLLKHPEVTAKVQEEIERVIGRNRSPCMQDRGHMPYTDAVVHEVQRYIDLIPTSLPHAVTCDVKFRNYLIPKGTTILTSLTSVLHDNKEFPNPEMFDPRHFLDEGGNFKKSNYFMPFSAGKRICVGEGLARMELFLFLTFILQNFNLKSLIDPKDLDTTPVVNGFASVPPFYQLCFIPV
Sequence of Progesterone receptor (Homo sapiens) (P06401 whole entry, looked up): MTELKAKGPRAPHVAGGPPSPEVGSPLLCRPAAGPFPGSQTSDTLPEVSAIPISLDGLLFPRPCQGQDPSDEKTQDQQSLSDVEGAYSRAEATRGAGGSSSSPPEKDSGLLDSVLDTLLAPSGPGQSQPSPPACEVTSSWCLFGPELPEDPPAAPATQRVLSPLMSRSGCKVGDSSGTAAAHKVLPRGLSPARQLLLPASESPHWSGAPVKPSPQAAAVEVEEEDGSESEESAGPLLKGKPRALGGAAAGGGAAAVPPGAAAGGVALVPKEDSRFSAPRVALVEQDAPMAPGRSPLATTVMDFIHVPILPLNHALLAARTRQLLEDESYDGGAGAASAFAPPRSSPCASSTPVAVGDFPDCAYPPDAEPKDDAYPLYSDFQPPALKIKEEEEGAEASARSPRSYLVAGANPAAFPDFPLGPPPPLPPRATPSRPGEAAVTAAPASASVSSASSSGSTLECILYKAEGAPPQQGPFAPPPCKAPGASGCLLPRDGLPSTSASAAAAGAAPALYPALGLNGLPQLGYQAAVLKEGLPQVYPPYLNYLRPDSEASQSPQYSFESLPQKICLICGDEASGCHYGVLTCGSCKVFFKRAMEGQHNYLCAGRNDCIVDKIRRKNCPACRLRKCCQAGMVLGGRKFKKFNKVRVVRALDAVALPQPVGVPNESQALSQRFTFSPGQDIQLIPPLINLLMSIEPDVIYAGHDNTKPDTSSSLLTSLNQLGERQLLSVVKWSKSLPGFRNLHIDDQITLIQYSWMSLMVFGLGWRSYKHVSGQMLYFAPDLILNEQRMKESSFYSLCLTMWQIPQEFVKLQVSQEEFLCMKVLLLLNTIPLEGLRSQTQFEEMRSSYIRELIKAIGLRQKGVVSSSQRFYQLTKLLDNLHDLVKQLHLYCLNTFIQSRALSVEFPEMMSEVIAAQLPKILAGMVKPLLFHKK
Sequence of Nuclear receptor subfamily 1 group I member 2 (Rattus norvegicus) (Q9R1A7 whole entry, looked up): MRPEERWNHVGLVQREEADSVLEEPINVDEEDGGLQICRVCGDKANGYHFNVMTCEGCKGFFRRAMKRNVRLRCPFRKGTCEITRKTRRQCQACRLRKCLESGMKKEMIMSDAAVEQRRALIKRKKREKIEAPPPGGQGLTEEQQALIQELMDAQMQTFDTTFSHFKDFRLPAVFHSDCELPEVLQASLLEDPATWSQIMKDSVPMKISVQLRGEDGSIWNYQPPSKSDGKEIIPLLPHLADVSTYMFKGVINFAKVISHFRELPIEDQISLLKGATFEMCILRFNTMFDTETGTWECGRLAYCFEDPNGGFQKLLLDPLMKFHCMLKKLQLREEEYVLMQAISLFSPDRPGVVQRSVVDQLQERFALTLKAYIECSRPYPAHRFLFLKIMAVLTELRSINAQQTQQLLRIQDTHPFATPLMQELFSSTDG
Sequence of Cytochrome P450 2D6 (Homo sapiens) (P10635 whole entry, looked up): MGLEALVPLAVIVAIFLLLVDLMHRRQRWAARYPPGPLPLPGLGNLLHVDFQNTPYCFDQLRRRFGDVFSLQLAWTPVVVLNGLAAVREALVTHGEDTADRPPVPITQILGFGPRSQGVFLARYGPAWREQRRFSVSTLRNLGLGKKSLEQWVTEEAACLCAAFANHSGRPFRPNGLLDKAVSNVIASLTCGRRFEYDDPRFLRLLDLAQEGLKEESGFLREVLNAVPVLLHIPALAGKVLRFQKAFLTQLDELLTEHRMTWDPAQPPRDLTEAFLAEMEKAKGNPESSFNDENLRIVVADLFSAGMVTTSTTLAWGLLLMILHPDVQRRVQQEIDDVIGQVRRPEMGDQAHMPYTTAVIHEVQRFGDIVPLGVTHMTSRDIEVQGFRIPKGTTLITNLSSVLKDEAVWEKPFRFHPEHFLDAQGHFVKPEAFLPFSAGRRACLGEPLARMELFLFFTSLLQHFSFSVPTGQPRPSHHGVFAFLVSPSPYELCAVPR

O=C(O)Cc1ccc2c(c1)C(=O)c1ccccc1CO2
inactive: Potency [1] | Potency [2] | Potency [3] | Potency [4] | Potency [5] | Potency [6] | Potency [7] | Potency [8] | Potency [9] | Potency [10] | Potency [11] | Potency [12] | Potency [13] | Potency [14]

[Cu+]
inactive: Potency [1] | Potency [2] | Potency [3] | Potency [4] | Potency [5] | Potency [6] | Potency [7] | Potency [8] | Potency [9] | Potency [10] | Potency [11] | Potency [12]

Cc1nc(-c2ccc(Cl)cc2)oc1COC(C)(C)C(=O)O
inactive: Potency [1] | Potency [2] | Potency [3] | Potency [5] | Potency [6] | Potency [15] | Potency [16] | outcome [17] | Potency [7] | Potency [8] | Potency [9] | Potency [10] | Potency [11] | Potency [12] | max activation [18] -7.31% | Potency [19] | Potency [20] | Potency [13] | Potency [14]

COC(=O)C1=C(C)NC(C)=C(C(=O)OCCN2CCN(C(c3ccccc3)c3ccccc3)CC2)C1c1cccc([N+](=O)[O-])c1 (stereo not drawn)
inactive: Potency [1] | Potency [2] | Potency [3] | Potency [5] | Potency [6] | Potency [15] | Potency [16] | outcome [17] | Potency [8] | Potency [10] | Potency [12] | Potency [19] | Potency [20]
active: Potency [9] 21.1 µM | Potency [13] 2.75 µM

C[C@@H](O)[C@H](N)C(=O)O
inactive: activation [1] 0.125% [at 19 µM] | activity change, negative = inhibition [2] 8.03% [at 18.9 µM] | activity change, negative = cytotoxicity [3] -0.923% [at 18.9 µM] | activity change, negative = cytotoxicity [4] -6.31% [at 19 µM] | viability change, negative = cytotoxic [5] 4.73% [at 15.8 µM] | activity change, negative = cytotoxicity [6] 1.96% [at 15.8 µM] | activity, negative = inhibition [16] 12.1% [at 10.5 µM] | activity change, negative = cytotoxicity [7] 14% [at 19 µM] | caspase activation [8] -1.24% [at 19 µM] | activity change, negative = cytotoxicity [9] -0.658% [at 19 µM] | caspase-3/7 activation [10] -0.26% [at 19 µM] | activity change, negative = cytotoxicity [11] -2.32% [at 19 µM] | activation [12] -12.7% [at 19 µM] | max activation [18] -1.79% | Potency [19] | Potency [20] | activity change, negative = inhibition [13] -2.59% [at 23.6 µM] | activity change, negative = inhibition [14] 6.88% [at 23.6 µM]

Cc1cc(C(C)(C)C)cc(C)c1CC1=NCCN1
active: Potency [13] 3.47 µM
inactive: Potency [1] | Potency [2] | Potency [3] | Potency [4] | Potency [5] | Potency [6] | Potency [15] | Potency [8] | Potency [9] | Potency [10] | Potency [11] | Potency [12] | max activation [18] -6.02% | Potency [19] | Potency [20] | Potency [14]

NC(=S)NC(N)=S
active: Potency [14] 20 µM
inactive: Potency [1] | Potency [2] | Potency [3] | Potency [4] | Potency [5] | Potency [6] | Potency [16] | outcome [17] | Potency [7] | Potency [8] | Potency [9] | Potency [10] | Potency [11]

CCCCN(CCCC)CC(O)c1cc(Cl)cc2c1-c1ccc(Cl)cc1/C2=C/c1ccc(Cl)cc1 (stereo not drawn)
inactive: Potency [1] | Potency [2] | Potency [3] | Potency [4] | Potency [5] | Potency [6] | Potency [16] | outcome [17]
active: Potency [7] 29.8 µM | Potency [9] 26.6 µM | Potency [19] 10 µM | Potency [20] 11.2 µM | Potency [13] 0.49 µM | Potency [14] 17.4 µM
